Bioassay records from PubChem.
Most compounds without a hit are left out; they make up all but 5.9% or so of the library.
HSF1 inh: HSF1 inhibition | NIH3T3-HGL HSE-luciferase, MG132-induced, luminescence 8 h; hits give low values | activity change, negative = inhibition, % at 7.5 µM (by protocol) | actives 0.77% (n = 300,000);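 active = more than half of replicate wells show activity change below -50%, luminescence cut by over half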;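 also: luciferase reports HSF-1 transcriptional activity via heat shock element; 0% = median of DMSO wells and -100% = zero luminescence signal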
HSP90 refold inh: inhibitors of HSP90 luciferase refolding in rabbit reticulocyte lysate; luciferase refolding luminescence, 3 h; inhibition, % at 5.6 µM; actives 0.91% (n = 290,000);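 active = inhibition above the screen-wide mean plus 3 SD, computed separately per campaign, cut at about 16% in these data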;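 also: 0% = DMSO wells and 100% = 60 µM geldanamycin wells; inhibitors lower the luminescence because luciferase stays unfolded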
FXN GAA850 act: frataxin GAA850 promoter activation; HEK293 lucGAA850 FXN promoter luciferase reporter, 24 h; percent of 10 µM SAHA response; activation, % at 6 µM; actives 0.56% (n = 360,000);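 active = activation above the average of all compounds screened plus 3 SD, cutoff fixed separately per campaign, cut at about 7.5% in these data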;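 also: 0% = DMSO wells and 100% = 10 µM SAHA wells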
HSF-1 act: increases HSF-1 driven luciferase reporter signal. activation, % at 9 µM. actives 1.7% (n = 300,000). NIH3T3-HGL HSF-1 luciferase reporter, MG132, 8 h; 100% = twice DMSO control signal;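 active = mean replicate activation of at least 50% with a set share of replicates each reaching 50%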;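 also: 0% = median of the neutral control wells and 100% = twice that signal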
NR0B1 inh: inhibits human nuclear receptor DAX1; P51843; HEK293 Gal4-DAX1 luciferase reporter, luminescence; inhibition, % at 6.75 µM; actives 0.99% (n = 340,000); AID 504766;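 active = inhibition above the mean over all tested compounds plus 3 SD, cut at about 4.2% in these data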;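 also: 0% = DAX1-transfected cells with DMSO and 100% = empty-vector control cells with DMSO; inhibition shows as a rise in luminescence from relieved DAX1 repression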
Target sequence (P51843 207-470 limits assumed): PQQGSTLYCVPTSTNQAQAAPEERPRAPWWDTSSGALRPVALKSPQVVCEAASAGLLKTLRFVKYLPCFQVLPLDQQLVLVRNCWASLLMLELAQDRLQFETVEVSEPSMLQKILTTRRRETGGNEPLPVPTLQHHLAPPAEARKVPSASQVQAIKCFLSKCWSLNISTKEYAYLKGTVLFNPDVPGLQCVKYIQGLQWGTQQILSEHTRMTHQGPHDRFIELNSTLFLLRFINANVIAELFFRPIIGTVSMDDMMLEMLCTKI
AHR activator: activates the human aryl hydrocarbon receptor. actives 2.5% (n = 320,000). P35869. AID 2796. activation, % at 5 µM. AHR-responsive luciferase reporter cells, luminescence; in the data active = activation above about 47%;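 also: 0% = vehicle wells and 100% = reference agonist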
The depositor's hits bear a star.

`CC1(C)SC2c3ccccc3C(=O)N2[C@@H]1C(=O)NC1CC1` (stereo not given in full) gave HSF1 inh -9, HSP90 refold inh 0, FXN GAA850 act -1, HSF-1 act -14, NR0B1 inh 0 and AHR activator 0.
`Cc1ccc(SC[C@H](CC(C)C)N2CCN(CCc3ccccc3)CCC2=O)cc1` gave HSF1 inh 13, FXN GAA850 act 3, HSF-1 act 22 and NR0B1 inh 1.
`C[C@H](CO)N1C[C@H](C)[C@@H](CN(C)Cc2cccnc2)Oc2cc(-c3cccnc3)ccc2S1(=O)=O` gave FXN GAA850 act 2 and NR0B1 inh -1.
Screening O=C(c1cc2cc(Cl)ccc2oc1=O)N1CCCCCCC1 returned HSF1 inh 2, HSP90 refold inh -7, FXN GAA850 act 2, HSF-1 act 1, NR0B1 inh 4.5* and AHR activator 1.
Screening Cn1cc(CN2CCC(Oc3ccc(C(=O)N4CCCC4)cc3)CC2)cn1 returned HSF1 inh 3, HSP90 refold inh -2, FXN GAA850 act -2, HSF-1 act 1, NR0B1 inh 0 and AHR activator 0.
O=C(c1ccc(Cl)cc1)N1CCC(C(=O)N2CCN(c3ncccn3)CC2)CC1 was read as FXN GAA850 act 0, NR0B1 inh 0 and AHR activator 0.
Screening COc1cc2c3c(c1)c(N=NC(N)=S)c(O)n3C(C)(C)C=C2C returned HSF1 inh 3, HSP90 refold inh -4, FXN GAA850 act -1, HSF-1 act -4, NR0B1 inh 7.1* and AHR activator 7.
Screening Cc1ccccc1/C=N/Nc1ccnc2cc(Cl)ccc12 returned HSF1 inh 9, HSP90 refold inh -4, FXN GAA850 act -3, HSF-1 act 42, NR0B1 inh -1 and AHR activator 2.
`COc1cc(/C=C(/C#N)c2nc3ccccc3[nH]2)ccc1OC(=O)c1ccco1` gave HSF1 inh 13, HSP90 refold inh 1, FXN GAA850 act 4, HSF-1 act 30, NR0B1 inh 1 and AHR activator 60*.
For Cc1cc(NC(=O)CSc2nnc(Cc3ccccc3)o2)no1 the results were HSF1 inh -1, HSP90 refold inh 4, FXN GAA850 act 0, HSF-1 act -9, NR0B1 inh 5.1* and AHR activator -2.
`CN(Cc1c(F)cccc1Cl)C(=O)CCc1c[nH]c2ccccc12` gave HSF1 inh 4, HSP90 refold inh 6, FXN GAA850 act -1, HSF-1 act 21, NR0B1 inh 6.2* and AHR activator 2.
CSC1=NNC(c2ccc(C(C)(C)C)cc2)=NN1 was read as HSF1 inh 14, HSP90 refold inh 0, FXN GAA850 act 3, HSF-1 act 16, NR0B1 inh 1 and AHR activator 3.
Screening O=C(Cc1ccccc1F)Nc1ccc(S(=O)(=O)N2CCCCC2)cc1 returned HSF1 inh -65*, HSP90 refold inh 1, FXN GAA850 act 0, HSF-1 act -73, NR0B1 inh 0 and AHR activator 2.
Screening COc1cc(C2C(C(=O)/C=C/c3ccccc3)=C(O)C(=O)N2c2ccccn2)ccc1O (stereo not given) returned HSF1 inh 2, HSP90 refold inh 0, FXN GAA850 act 3, HSF-1 act 7, NR0B1 inh 0 and AHR activator 3.
Screening CCC1=NC(c2ccc(Br)cc2)N(O)C1(C)C (stereo not given) returned HSF1 inh -6, HSP90 refold inh 0, FXN GAA850 act 0, HSF-1 act -17, NR0B1 inh 0 and AHR activator -2.
`COc1ccc(-c2cc3nc(C)cc(-c4ccc(OC)cc4)n3n2)cc1` gave HSF1 inh 13, HSP90 refold inh 2, FXN GAA850 act 2, HSF-1 act 8, NR0B1 inh 2 and AHR activator 24.
Screening COc1ccc(/C=C(\NC(=O)c2ccccc2)C(=O)N/N=C/c2sccc2C)cc1 returned HSF1 inh 57, HSP90 refold inh 5, FXN GAA850 act 0, HSF-1 act 97*, NR0B1 inh 0 and AHR activator 6.
